Source: PubChem BioAssay AID463212 (Sanford-Burnham Center for Chemical Genomics, 2010)
About 4,400 (1.3%) of roughly 330,000 compounds were called active.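 Rule for the calls: active = growth inhibition of the mutant yeast at or above 50%; inactive = the rest.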 Only a selection was taken, and actives are over-represented in it overall.

Assay: growth inhibition of tim23-1 ts yeast – luminescence, uHTS, primary screen (AID 463212);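 note: temperature-sensitive mutant grown at 25 °C; plate controls were DMSO-treated mutant yeast for no effect and medium wells lacking yeast for full effect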
Conditions: S. cerevisiae tim23-1 growth, BacTiter-Glo luminescence, 24 h; at 20 µM; active compounds read high

| SMILES | inhibition |
| --- | --- |
| COc1ccc(NC(=O)Nc2cccc3cccnc23)cc1 | 58.6% (active) |
| COc1ccc2ccccc2c1CNc1nnnn1C | -0.932% (inactive) |
| CC(=O)Nc1cccc(Nc2nc(-c3cccs3)nc3ccccc23)c1 | 39.4% (inactive) |
| CCOc1cc(/C=C2\SC(N3CCCC(C)C3)=NC2=O)ccc1O (centres undefined) | 51.4% (active) |
| O=C(c1ccc(S(=O)(=O)NCc2ccco2)cc1)N1CCN(c2ccccc2)CC1 | 19.3% (inactive) |
| CC1=NN(C(=O)Cc2ccc(C)cc2)C(O)(c2cccnc2)C1 (centres undefined) | -31.5% (inactive) |
| CCCNc1ncnc2sc(C)c(C)c12 | 58.6% (active) |
| O=C1c2ccccc2C(=O)N1CCC(c1ccccc1)c1ccco1 (centres undefined) | 22.6% (inactive) |
| COc1ccc(Cn2c(=S)[nH]c3cc(C(=O)NCCCN4CCOCC4)ccc3c2=O)cc1 | 18% (inactive) |
| COc1ccccc1C(=O)NC(=O)COC(=O)c1ccco1 | 1.32% (inactive) |
| C#CCNC(=O)[C@H](Cc1ccc(C(=O)c2ccccc2)cc1)NC(=O)OC(C)(C)C | 5.1% (inactive) |
| N/C(=N\OC(=O)CCC1CCCCC1)c1ccccn1 | 30.2% (inactive) |
| N/C(=N\OC(=O)CC1CCCCC1)c1ccccc1 | 56.4% (active) |
| CC(C)(COC(=O)Nc1ccccc1)COC(=O)Nc1ccccc1 | 29.8% (inactive) |
| CCOCCCNC(=O)Cc1cc(=O)[nH]c(=O)[nH]1 | -8.09% (inactive) |
| CCCc1c(C(=O)Nc2ccc(F)cc2)cnn1-c1ccccc1 | 55.9% (active) |
| NC(=O)C1CCN(C(=O)c2cn(-c3ccccc3)nc2-c2cccnc2)CC1 | -6.01% (inactive) |
| CCn1c(SCC(=O)Nc2cc(C)ccc2C)nnc1-c1cnccn1 | 5.06% (inactive) |
| Cc1ccc(NC(=S)N2CCN(c3ncccn3)CC2)cc1C | 19% (inactive) |
| COC(=O)c1ccccc1NC(=O)CSc1nc2c(c(=O)[nH]1)CCC2 | 16% (inactive) |
| COC1=C(N2CCOCC2)C(=O)c2ccccc2C1=O | 2.06% (inactive) |
| Cc1ccc(Cl)c(OCC(=O)N2CCc3ccccc3C2)c1 | 35.1% (inactive) |
| Cc1ccc(-n2c(=O)c(C#N)cc3c(=O)n4ccccc4nc32)cc1C | -9.74% (inactive) |
| O=C(CNc1cccc(S(=O)(=O)N2CCCCC2)c1)Nc1ccccc1F | 14.8% (inactive) |
